Assay results taken from PubChem BioAssay AID1650 (Southern Research Specialized Biocontainment Screening …, 2009).
Measured potencies and affinities stand elsewhere. Activity calls are given as the source filed them. How the calls were made is not given here.

Test: host cell cytotoxicity of antiviral hits, dose response, cytotoxicity control for West Nile virus antiviral project, secondary assay (AID 1650)
Conditions: Mammalian host cell viability, cytotoxicity counter-screen; series mostly up to 10 µM

Row | SMILES | outcome
1 | CC1(C)CC(NC(=O)COc2cc3oc(=O)c4c(c3cc2Cl)CCC4)CC(C)(C)N1 | inactive
2 | Cc1cccc(-c2ccc(NC(=O)C3CCN(CC4CC4)CC3)cc2)c1 | inactive
3 | CCCCOC(=O)Cn1c2ccc(OC)cc2c2nc3ccccc3nc21 | inactive
4 | CN(C)CCCN(C(=O)c1ccc(S(=O)(=O)N2CCCc3ccccc32)cc1)c1nc2ccc(F)cc2s1 | inactive
5 | CN1CCN(c2ccc(C(F)(F)F)cc2NC(=O)Nc2ccccc2)CC1 | inactive
6 | CC(=O)Nc1ccccc1N(CC(O)Cn1c2ccccc2c2ccccc21)S(=O)(=O)c1ccc(C)cc1 (stereo not given) | inactive
7 | COc1cc([C@H]2c3[nH]c4ccccc4c3C[C@H]3C(=O)N4[C@@H](c5cc(OC)c(OC)c(OC)c5)c5[nH]c6ccccc6c5C[C@H]4C(=O)N23)cc(OC)c1OC | inactive
8 | Cc1c(NC(=O)COC(=O)c2cc(-c3ccc(-c4ccccc4)cc3)nc3ccccc23)c(=O)n(-c2ccccc2)n1C | inactive
9 | O=C(Nc1ccc(Nc2ccccc2)cc1)C(Cl)Cl | inactive
10 | C/C(N)=C(/C#N)C(=O)COC(=O)c1cc(-c2ccc(Br)cc2)nc2ccccc12 | inactive
11 | OC(COc1ccc(CNCCc2ccc(C(F)(F)F)cc2)cc1)CN1CCCCC1 (stereo not given) | inactive
12 | COc1ccc(CCNC(=O)COc2ccc(S(=O)(=O)NCC(C)C)cc2Cl)cc1OC | inactive
13 | N#CC(C(=O)NC1CCCCC1)c1nc2ccccc2nc1N1CCN(c2ccc(F)cc2)CC1 (stereo not given) | inactive
14 | Nc1nonc1-n1nnc(C(=O)N/N=C/c2ccccc2Cl)c1CSc1ccccc1 | inactive
15 | c1ccc(-c2ccc(-c3[nH]ncc3CN3CCC(N4CCSCC4)CC3)cc2)cc1 | inactive
16 | CCOc1c2ccoc2nc2c(OC)c(OC)ccc12 | inactive
17 | COC(=O)c1c(NC(=O)CCS(=O)(=O)c2ccccc2)sc2c1CCN(C)C2 | inactive
18 | CN(C)CCCN(C(=O)c1ccc2c(c1)CCCC2)c1nc2ccc(F)cc2s1 | inactive
19 | CN(C)CCNC(=O)c1cc2sc3ccccc3c2s1 | inactive
20 | CC1CCCN(Cc2c(O)ccc3c(=O)c(-c4nc5ccccc5s4)c(N)oc23)C1 (stereo not given) | inactive

Row | SMILES | outcome
21 | O=C(Nc1ccc(F)c(Cl)c1)Nc1ccc(Cl)cn1 | inactive
22 | O=C(NCCCN1CCOCC1)c1cc2c([nH]c3ccccc32)c(-c2cccc(Br)c2)n1 | inactive
23 | CC(/C=N/Nc1nc(N2CCCCC2)nc(N2CCCCC2)n1)=C\c1ccccc1 | inactive
24 | Cc1cc2nc(Sc3c([N+](=O)[O-])nc(C)n3Cc3ccccc3)[nH]c2cc1C | inactive
25 | Cc1ccc(S(=O)(=O)N(C)C)cc1NC(=O)c1cncc(Br)c1 | inactive
26 | Cc1ccc(-c2cc(C(=O)NCCCN3CCCC3)c3ccccc3n2)cc1C | inactive
27 | COc1cc(CNC(C)(C)CO)ccc1OCC(=O)Nc1ccc(Br)cc1 | inactive
28 | CCN(CC)CCNC(=O)c1ccc(NC(=O)C2CCN(c3ncnc4sc(C)c(C)c34)CC2)cc1 | inactive
29 | CN(C)Cc1c(C(=O)N/N=C/c2cccc(OCc3c(F)cccc3Cl)c2)nnn1-c1nonc1N | inactive
30 | O=C(CN1C(=O)/C(=C\c2cccc(Cl)c2)Sc2ccccc21)NCCCN1CCOCC1 | inactive
31 | CCOc1ccc(NC(=NCc2ccc3c(c2)OCO3)SC2CC(=O)N(c3ccc(OCC)cc3)C2=O)cc1 (stereo not given) | inactive
32 | CN(Cc1ccccc1)c1nc(N)c([N+](=O)[O-])c(Nc2cccc(F)c2)n1 | inactive
33 | COc1ccc(NC(=O)CSc2nc3c(sc4ccccc43)c(=O)n2CCCN2CCCC2)cc1 | inactive
34 | CC(CN1CCCC1)C(=O)NN (stereo not given) | inactive
35 | CN(C)CCCN(C(=O)c1ccc2c(c1)OCCO2)c1nc2ccc(Cl)cc2s1 | inactive
36 | CC1CN(C(=O)CCC(=O)NCCCN2CCC(Cc3ccccc3)CC2)c2cc(Cl)ccc2O1 (stereo not given) | inactive
37 | Cc1ccccc1C(=O)c1cccn1CC(=O)NCCN1CCN(c2cccc(C)c2C)CC1 | inactive
38 | COc1cc(C(=O)N/C(=C/c2ccc(F)cc2)C(=O)NC(C(=O)O)c2ccccc2)cc(OC)c1OC (stereo not given) | inactive
39 | CCCCN(CC)CCNC(=S)Nc1ccc2nc(N3CCN(C)CC3)cc(C)c2c1 | inactive
40 | Cc1cccc(C)c1Nc1nc2ccccc2o1 | inactive
